The structures appear in SMILES notation. Records with an inconclusive call do not appear. A call without a number means that no potency is given here. Active and inactive are the calls of the source. The call rests on the fitted dose curve; in most records, active means well fitted inhibition curve with a large enough effect; inconclusive means small, poorly fitted or top-dose-only effect; inactive means flat fitted curve, though single readings scatter.

Sequence of Calcium and integrin-binding protein 1 (Homo sapiens) (Q99828 whole entry, looked up): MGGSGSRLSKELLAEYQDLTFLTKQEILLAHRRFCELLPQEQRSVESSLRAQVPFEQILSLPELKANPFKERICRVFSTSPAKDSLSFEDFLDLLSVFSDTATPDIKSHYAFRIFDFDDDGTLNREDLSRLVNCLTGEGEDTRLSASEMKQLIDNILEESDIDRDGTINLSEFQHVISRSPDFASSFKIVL

This assay concerns the target Calcium and integrin-binding protein 1 (Homo sapiens) (UniProt Q99828). The assay is described as follows: Primary qHTS for Identification of Calcium Integrin Binding Protein 1 (CIB1) Competitor (AID 1508620). Further: top concentration of the series differs between compounds. As to conditions: CIB1-GST / FITC-alphaIIb peptide fluorescence polarization; series mostly up to 114 µM. Summed up: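 Fluorescence polarization competition: GST-tagged CIB1 (1 uM final) preincubated with compound 15 min at room temperature, then FITC-labelled alphaIIb peptide (100 nM final) added. After 15 min at room temperature, polarization read at Ex 480/Em 540.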
On to `O=C(COC(=O)CNC(=O)C1CCCCC1)Nc1cc(C(F)(F)F)ccc1Cl`, for which the Potency entry was “inactive”.

With `COc1cc2nc(Nc3ccccc3)nc(NC3CC3)c2cc1OC`, the Potency entry was “inactive”.

As to `O=[S+]([O-])(Nc1cnc2ccccc2c1)c1ccc(NCc2ccc(Cl)cc2O)cc1`, the Potency entry is “inactive”.

For the compound `N#CN/C(=N\c1nnc(-c2ccncc2)s1)Nc1ccc(F)c(C(F)(F)F)c1`, the Potency result is “inactive”.

For the compound `COc1ccc(C(=O)OCC#CCSc2nnc(-c3cccc4ccccc34)o2)cc1`, the Potency result is “inactive”.

For `COc1ccc(-c2cnc(N3CCC(C(N)=O)CC3)s2)cc1OC`, the Potency entry was “inactive”.

On to `O=C1c2ccccc2C(=O)N1c1ccccc1O`, for which the Potency result is “inactive”.

Turning to `O=C1Nc2cc(Cl)ccc2/C1=C\c1cc(Cl)c(O)c(Cl)c1`, the Potency entry is “inactive”.

In the case of `FC(F)(F)c1ccc(CSc2nc3ncc(Br)cc3[nH]2)cc1`, the Potency result was “inactive”.

With `COc1ccc(C)cc1NC(=O)C(OC(=O)CNC(=O)c1ccccc1)c1ccccc1` (stereo not given), the Potency result is “inactive”.

Regarding `N#Cc1c(-c2csc(-c3no[n+]([O-])c3C#N)c2)no[n+]1[O-]`, the Potency result was “inactive”.

For `COc1cccc(CCN2C(=O)c3ccccc3NC2c2ccc(OC)c(COc3c(C)cc(NC(C)=O)cc3C)c2)c1` (stereo not given), the Potency result is “inactive”.

As to `O=C1Cc2cc(C(=O)c3ccco3)ccc2N1`, the Potency entry is “inactive”.

As to `Cc1ccccc1-c1csc2ncnc(Sc3nnnn3C)c12`, the Potency entry was “inactive”.

As to `Cc1cc(C)nc(NC(=S)N2CCN(c3nccc4ccccc34)CC2)c1`, the Potency result is “inactive”.

Consider `Cc1cccc(-n2cnc3cc(C(=O)N4CCCC(C(F)(F)F)C4)ccc32)c1` (stereo not given), for which the Potency entry was “inactive”.

Turning to `COc1cccc(CCC(=O)NCCc2nc3ccccc3n2CCOc2ccc(C)cc2)c1`, the Potency entry is “inactive”.

Take `COc1cc(-c2ccc3ncnc(N(C)Cc4csc(C)n4)c3c2)cc(OC)c1OC`: the Potency entry is “inactive”.

For the compound `Cc1ccc(-c2nc(NCC(=O)Nc3cccc(C(=O)O)c3)c3ccccc3n2)cc1`, the Potency entry is “inactive”.

On to `c1nc(NCCc2cnc[nH]2)c2cc(-c3ccc4c(c3)OCO4)ccc2n1`, for which the Potency result is “inactive”.

Consider `Cc1cc(NS(=O)(=O)c2ccc(NC(=O)Cc3ccccc3)cc2)no1`, for which the Potency result is “inactive”.

In the case of `CS(=O)(=O)c1ccc(C(=O)OCC(=O)N2CCOCC2)cc1[N+](=O)[O-]`, the Potency entry was “inactive”.

Take `Cc1c(P(=S)(c2ccccc2)c2ccccc2)c2ccccc2n1CCc1ccccc1`: the Potency result was “inactive”.

For `CC(=O)NC(c1cc(Cl)c2cccnc2c1O)C1CC1` (stereo not given), the Potency entry is “inactive”.

As for `O=C(CN1C(=O)N/C(=C\c2cccn2-c2cccc(C(=O)O)c2)C1=O)Nc1ccccc1F`, the Potency entry was “inactive”.

With `COc1ccc(-c2ccc3ncnc(NCc4nc(C)cs4)c3c2)cc1OC`, the Potency entry is “inactive”.

With `O=c1c2[nH]c3ccsc3c2cnn1Cc1ccccc1F`, the Potency result was “inactive”.

Consider `O=C(Nc1cccc(C(=O)O)c1)Nc1nnc(-c2ccncc2)s1`, for which the Potency entry was “inactive”.

Consider `Cc1ccc(NS(=O)(=O)c2ccc(-c3ccccc3)cc2)cc1C`, for which the Potency result is “inactive”.

For `COc1cccc(-c2nnc3n2N=C(c2c(OC)cccc2OC)CS3)c1`, the Potency entry was “inactive”.

Regarding `O=C(O)c1ccccc1OC1=NS(=O)(=O)c2ccccc21`, the Potency entry is “inactive”.

As to `FC(F)(F)c1cccc(N2CCN(C(=S)Nc3nccc4ccccc34)CC2)c1`, the Potency result was “inactive”.

Consider `CN1CCN(Cc2cc(COCc3ccccc3)c3cccnc3c2O)CC1`, for which the Potency entry is “inactive”.

As to `O=C(CNC(=O)c1ccc(C(F)(F)F)cc1)OC(C(=O)Nc1cc(C(F)(F)F)ccc1Cl)c1ccccc1` (stereo not given), the Potency result was “inactive”.

As to `Cc1c(P(=S)(c2ccccc2)c2ccccc2)c2ccccc2n1C(=O)NCc1ccc(F)cc1`, the Potency entry is “inactive”.

`COc1cccc(CNc2ccc(S(=O)(=O)Nc3cccc4ccncc34)cc2)c1O`: the Potency result was “inactive”.

For the compound `Cc1nc(CNc2ncnc3ccc(-c4sc(C)nc4C)cc23)cs1`, the Potency entry is “inactive”.

`Cc1cnc(-c2ccccc2C(C)C)nc1NCc1cccs1`: the Potency result was “inactive”.

As for `CCCC(C)NC(=O)Cn1nc(-c2ccc(C)cc2)ccc1=O` (stereo not given), the Potency result is “inactive”.

With `c1ccc(CNCc2nnc(-c3cc4ccccc4[nH]3)s2)cc1`, the Potency entry was “inactive”.
